PubChem BioAssay AID1159580 (chemical genetic matrix, 2015)
In all, about 5,500 compounds went through this assay and about 2,000 (36%) were called active. Roughly 18% stayed inconclusive and do not appear here. Cut-off read from the data, not from the text of the source: active = normalized growth mostly below about 0.91 (no sharp cut-off); inconclusive = no clear call, values can overlap the other calls; inactive = mostly above about 0.92. This is one part of the list.

Assay: chemical genetic growth profiling, strain panel (AID 1159580);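 note: tested at 20 µM; growth read once vehicle control cultures reached saturation at 30 °C; 1 = growth at the plate median or of vehicle wells; lower values mean less growth of the strain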
Details: growth OD

Measured: normalized growth

CC(=O)Nc1cccc(O)c1
inactive: S. cerevisiae deletion strains, locus YJL187C, strain SWE1, hits give low values 1.02 | S. cerevisiae deletion strains, locus YJR043C, strain POL32, hits give low values 0.999 | S. cerevisiae deletion strains, locus YJR075W, strain HOC1, hits give low values 1.01 | S. cerevisiae deletion strains, locus YKL009W, strain mrt4, hits give low values 0.973 | S. cerevisiae deletion strains, locus YKL068W, hits give low values 0.989 | S. cerevisiae deletion strains, locus YKL085W, strain MDH1 (second series), hits give low values 1.01 | S. cerevisiae deletion strains, locus YKL085W, strain MDH1, hits give low values 1.01 | S. cerevisiae deletion strains, locus YKL160W, strain elf1, hits give low values 1.05 | S. cerevisiae deletion strains, locus YKL190W, strain CNB1, hits give low values 1 | S. cerevisiae deletion strains, locus YKR001C, strain vps1, hits give low values 0.991 | S. cerevisiae deletion strains, locus YKR026C, strain gcn3, hits give low values 1.01 | S. cerevisiae deletion strains, locus YKR091W, strain srl3, hits give low values 1.01 | S. cerevisiae deletion strains, locus YLL001W, strain dnm1, hits give low values 0.995 | S. cerevisiae deletion strains, locus YLL026W, hits give low values 1.03 | S. cerevisiae deletion strains, locus YLL041C, strain sdh2, hits give low values 1.03 | S. cerevisiae deletion strains, locus YLR027C, strain aat2, hits give low values 1.01 | S. cerevisiae deletion strains, locus YLR039C, strain RIC1, hits give low values 1 | S. cerevisiae deletion strains, locus YLR058C, strain SHM2, hits give low values 1.01 | S. cerevisiae deletion strains, locus YLR102C, strain apc9, hits give low values 1.01 | S. cerevisiae deletion strains, locus YLR221C, strain rsa3, hits give low values 0.972 | S. cerevisiae deletion strains, locus YLR258W, strain gsy2, hits give low values 1.04 | S. cerevisiae deletion strains, locus YLR262C, strain YPT6 (second series), hits give low values 1.01 | S. cerevisiae deletion strains, locus YLR262C, strain YPT6, hits give low values 1.02 | S. cerevisiae deletion strains, locus YLR268W, strain sec22, hits give low values 0.986 | S. cerevisiae deletion strains, locus YLR320W, strain mms22, hits give low values 0.957 | S. cerevisiae deletion strains, locus YLR330W, strain CHS5, hits give low values 1.01 | S. cerevisiae deletion strains, locus YLR342W, strain FKS1 (second series), hits give low values 1 | S. cerevisiae deletion strains, locus YLR342W, strain FKS1, hits give low values 1.04 | S. cerevisiae deletion strains, locus YLR357W, strain rsc2, hits give low values 1.04 | S. cerevisiae deletion strains, locus YLR370C, strain arc18, hits give low values 1.03 | S. cerevisiae deletion strains, locus YLR371W, strain rom2, hits give low values 0.999 | S. cerevisiae deletion strains, locus YLR384C, strain iki3, hits give low values 1.02 | S. cerevisiae deletion strains, locus YLR418C, strain cdc73, hits give low values 0.996 | S. cerevisiae deletion strains, locus YML016C, strain PPZ1, hits give low values 1.01 | S. cerevisiae deletion strains, locus YML032C, strain rad52, hits give low values 0.995 | S. cerevisiae deletion strains, locus YML120C, strain ndi1, hits give low values 0.972 | S. cerevisiae deletion strains, locus YML124C, strain tub3, hits give low values 0.986 | S. cerevisiae deletion strains, locus YMR058W, strain fet3, hits give low values 1.02 | S. cerevisiae deletion strains, locus YMR078C, strain ctf18, hits give low values 0.989 | S. cerevisiae deletion strains, locus YMR125W, strain sto1, hits give low values 1.03 | S. cerevisiae deletion strains, locus YMR129W, hits give low values 0.998 | S. cerevisiae deletion strains, locus YMR205C, strain PFK2, hits give low values 0.991 | S. cerevisiae deletion strains, locus YMR223W, strain ubp8, hits give low values 1 | S. cerevisiae deletion strains, locus YMR231W, strain pep5, hits give low values 1 | S. cerevisiae deletion strains, locus YMR263W, strain SAP30, hits give low values 1.01 | S. cerevisiae deletion strains, locus YMR307W, strain GAS1, hits give low values 1 | S. cerevisiae deletion strains, locus YNL067W, strain RPL9B, hits give low values 1.01 | S. cerevisiae deletion strains, locus YNL071W, strain lat1, hits give low values 1.01 | S. cerevisiae deletion strains, locus YNL153C, strain GIM3, hits give low values 1.02 | S. cerevisiae deletion strains, locus YNL209W, strain ssb2, hits give low values 1.02 | S. cerevisiae deletion strains, locus YNL233W, strain BNI4, hits give low values 1.02 | S. cerevisiae deletion strains, locus YNL248C, strain rpa49, hits give low values 1.07 | S. cerevisiae deletion strains, locus YNL250W, strain rad50, hits give low values 0.995 | S. cerevisiae deletion strains, locus YNL271C, strain bni1, hits give low values 0.993 | S. cerevisiae deletion strains, locus YNL298W, strain CLA4, hits give low values 0.978 | S. cerevisiae deletion strains, locus YNL307C, strain MCK1, hits give low values 1.01 | S. cerevisiae deletion strains, locus YNL322C, strain KRE1 (second series), hits give low values 1.05 | S. cerevisiae deletion strains, locus YNL322C, strain KRE1, hits give low values 1 | S. cerevisiae deletion strains, locus YNR049C, strain mso1, hits give low values 1.01 | S. cerevisiae deletion strains, locus YNR052C, strain pop2, hits give low values 1 | S. cerevisiae deletion strains, locus YOL006C, strain TOP1, hits give low values 1.03 | S. cerevisiae deletion strains, locus YOL012C, strain htz1 0.695 | S. cerevisiae deletion strains, locus YOL147C, strain pex11, hits give low values 0.99 | S. cerevisiae deletion strains, locus YOR001W, strain rrp6, hits give low values 0.952 | S. cerevisiae deletion strains, locus YOR061W, strain CKA2, hits give low values 1 | S. cerevisiae deletion strains, locus YOR069W, strain VPS5, hits give low values 1 | S. cerevisiae deletion strains, locus YOR070C, strain gyp1, hits give low values 1.02 | S. cerevisiae deletion strains, locus YOR080W, strain dia2, hits give low values 1.02 | S. cerevisiae deletion strains, locus YOR083W, strain WHI5, hits give low values 0.997 | S. cerevisiae deletion strains, locus YOR106W, strain vam3, hits give low values 1.05 | S. cerevisiae deletion strains, locus YOR136W, strain idh2, hits give low values 0.995 | S. cerevisiae deletion strains, locus YOR144C, strain elg1, hits give low values 0.993 | S. cerevisiae deletion strains, locus YOR184W, strain ser1, hits give low values 1 | S. cerevisiae deletion strains, locus YOR265W, strain rbl2, hits give low values 1.01 | S. cerevisiae deletion strains, locus YOR270C, strain vph1, hits give low values 1.05 | S. cerevisiae deletion strains, locus YOR290C, strain snf2, hits give low values 1.05 | S. cerevisiae deletion strains, locus YOR316C, strain cot1, hits give low values 0.991 | S. cerevisiae deletion strains, locus YPL051W, strain arl3, hits give low values 1.04 | S. cerevisiae deletion strains, locus YPL055C, strain LGE1, hits give low values 1.01 | S. cerevisiae deletion strains, locus YPL078C, strain atp4, hits give low values 1.04 | S. cerevisiae deletion strains, locus YPL106C, strain sse1, hits give low values 1.01 | S. cerevisiae deletion strains, locus YPL240C, strain hsp82, hits give low values 1.01 | S. cerevisiae deletion strains, locus YPR119W, strain clb2, hits give low values 1 | S. cerevisiae deletion strains, locus YPR141C, strain kar3, hits give low values 0.98 | S. cerevisiae deletion strains, locus YPR163C, strain tif3, hits give low values 0.988 | S. cerevisiae deletion strains, locus YPR167C, strain met16, hits give low values 0.997 | S. cerevisiae deletion strains, strain wtn01, hits give low values 0.995 | S. cerevisiae strains, strain wild type, hits give low values 1.01
